Source: PubChem
Peg3 prom inh-1 – inhibitors of Peg3 promoter. 360,000 compounds, 1.7% hits. inhibition, % at 20 µM. HeLa PEG-Prom luciferase reporter, luminescence, overnight;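 active means inhibition of at least 50% at 20 µM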
TWEAK-Fn14 inh – TWEAK-Fn14 signaling inhibition. 360,000 compounds, 2% hits. TWEAK-stimulated Fn14 reporter cells, luciferase luminescence, 8 h. inhibition, % at 10 µM; in the data active means inhibition above about 50%
TROY signal inh – blocks TROY-dependent signaling in reporter cells; Q293 LMP1-TROYcd NF-kB luciferase reporter, 4 h; inhibition, % at 10 µM; 360,000 compounds, 0.98% hits;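 active means compounds whose plate-normalised and pattern-corrected inhibition of the luciferase reporter signal at the single screening dose is 50% or more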
HIF-2a inh – inhibitors of HIF-2a; 786-0 RCC cells HIF-2a reporter, luciferase luminescence, overnight; inhibition, % at 18.8 µM; 360,000 compounds, 0.72% hits;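 active means inhibition of the luminescence signal of 40% or more relative to plate controls, in a single-dose primary screen at 18.75 µM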
KKLEB cytotox – reduces viability of KKLEB cystic fibrosis airway cells; 360,000 compounds, 0.36% hits; KKLEB CF airway cells viability, ATPlite luminescence, overnight; hits give low values; cells stimulated with P. aeruginosa culture filtrate; activity change (cytotoxicity), % at 5 µM;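 active means corrected activity change at or below -50% at 5 µM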
CF NFkB block – inhibitors of cystic fibrosis induced NF-kB; KKLEB NF-kB-GFP reporter, PAF-induced, GFP fluorescence overnight; inhibition, % at 5 µM; 360,000 compounds, 0.86% hits; AID 588850;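 active means at least 50% inhibition at 5 µM, scaled per plate between neutral and stimulator controls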;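 further: PAF is a Pseudomonas aeruginosa culture filtrate used as stimulus; plate controls were PAF-stimulated DMSO wells for no effect and unstimulated DMSO wells for full effect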
Peg3 prom inh-2 – confirmation of Peg3 promoter inhibitors. shares compounds with Peg3 prom inh-1. HeLa PEG-Prom luciferase reporter, luminescence, overnight. inhibition, % at 20 µM. 1,300 compounds, 84% hits;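 active means at 20 µM dose, 40% or more inhibition averaged across four replicates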
* marks the source's active call; other numbers are inactive results; . = not tested or not shown. In the library only some 4% were active in any assay of this set; here they are far more common.

SMILES	Peg3 prom inh-1	TWEAK-Fn14 inh	TROY signal inh	HIF-2a inh	KKLEB cytotox	CF NFkB block	Peg3 prom inh-2
CN(C)S(=O)(=O)c1ccc(-c2csc(N/N=C/c3ccc(O)cc3)n2)cc1	96.0*	98.7*	68.7*	23.3	-9.4	82.4*	98.5*
CC(=O)N1CCN(c2cc(-c3ccccc3)nc3cc(-c4cccc(Cl)c4)nn23)CC1	54.8*	54.9*	33.6	-26.7	-1.4	6.2	57.7*
Cc1ccc(C(=O)Nc2ncc(C)s2)o1	-218.5	27.9	-53.8	-127.3	5.0	-5.8	.
CC1(C)Oc2cc3oc(-c4cc(O)cc(O)c4)cc3cc2CC1O (centres undefined)	59.0*	76.2*	80.1*	38.4	-10.0	-6.9	65.5*
O=C1[C@H](Cc2ccccc2)NCCCC[C@@H](c2ccc(Cl)cc2)N1Cc1ccc(Cl)cc1	76.3*	-7.5	11.6	8.8	7.4	14.8	21.6
O=C(c1ccoc1)N1CCN(c2cc(-c3cccnc3)nc3cc(-c4cccc(Cl)c4)nn23)CC1	54.1*	-0.1	-4.3	-5.7	-1.4	4.3	28.6
c1ccc(CCCNCCCn2cnc3c(OCc4ccccc4)ncnc32)cc1	56.1*	0.7	8.0	-16.5	9.7	0.6	83.3*
Cc1ccc(NC(=O)COC(=O)CN2CCSC2=O)cc1Cl	8.0	3.0	3.9	-5.3	4.4	-12.2	.
CC(C(=O)NC1CCCC1)N(C(=O)Cn1nnc(-c2ccc(F)cc2)n1)c1ccccc1F (centres undefined)	57.1*	27.8	28.7	4.4	-11.2	4.0	49.9*
CCOC(=O)C1=C(C)N=c2s/c(=C3\C(=O)Nc4ccccc43)c(=O)n2C1c1ccc2c(c1)OCO2 (centres undefined)	23.7	-0.9	8.2	28.1	2.9	-2.4	.
Nc1c(C(=O)Nc2nc3ccccc3s2)sc2nc(-c3cccs3)ccc12	95.4*	-1.7	-16.9	-40.4	-40.6	12.0	63.9*
COc1ccc(CCn2c(=N)c(C(=O)NC3CCCC3)cc3c(=O)n4cccc(C)c4nc32)cc1	99.2*	-7.8	-1.3	-10.1	-3.0	-19.2	63.7*
CNCC[C@H](Oc1cccc2ccccc12)c1cccs1	90.3*	-23.7	4.5	-3.3	-14.4	47.1	91.6*
OCCN1CCN(C2CCC(c3ccc(F)cc3)c3ccc(F)cc32)CC1 (centres undefined)	56.1*	-13.1	-14.2	-18.5	-35.1	45.1	72.6*
O=C(Nc1ccc([N+](=O)[O-])cc1)C(=O)Nc1cccc(C(=O)O)c1	64.2*	-15.2	-29.4	79.5*	12.4	-25.8	68.4*
Cc1cc(-c2ccc(C(C)C)c(S(=O)(=O)N3CCOc4ccccc43)c2)on1	16.0	-6.8	15.2	17.0	-4.4	8.5	.
Cc1ccc(S(=O)(=O)N2CCN(C(=O)CSCc3ccc(C(C)C)cc3)CC2)cc1	29.8	7.3	12.4	6.9	0.6	5.7	.
COc1ccc(CCNC(=O)c2cc3c(=O)n4ccccc4nc3n(C3CCCCC3)c2=N)cc1	87.7*	-14.1	9.1	6.9	-28.6	21.5	53.9*
Oc1ccccc1CNc1ccc2c(c1)OCCO2	-101.5	39.3	29.8	-53.6	-4.4	22.2	.
COc1ccc(O)c(C=Nc2cc(NC(C)=O)c(Cl)cc2Cl)c1	-11.4	5.6	-14.4	4.8	6.8	-6.6	.
CCCN1CCc2c(sc(NC(=O)c3ccc(S(=O)(=O)N4CCN(C(=O)OCC)CC4)cc3)c2C(N)=O)C1	65.1*	0.3	0.9	22.1	-12.0	-10.8	57.9*
C[C@@H](NCCCn1cnc2c(OCc3ccccc3)ncnc21)c1cccc2ccccc12	91.9*	-9.7	-2.9	-22.7	-18.9	17.1	86.2*
Cc1ccc(S(=O)(=O)NCCC2=CCCCC2)cc1	-11.8	-4.6	-14.1	-6.1	8.3	8.2	.
CC(C)(C)SCCNC(=O)c1ccccc1	-137.1	5.7	-53.1	-148.1	1.6	-16.8	.
O=C(NCC1CCCO1)C(c1ccc(F)cc1)N(C(=O)Cn1nnc(-c2ccc(F)cc2)n1)c1cccc(O)c1 (centres undefined)	55.7*	27.7	8.1	18.8	-11.7	5.2	51.0*
